# Source: the supplement of paper PMC9492666
# Counter-ions that a name gives are not always drawn.
# Tested on: MDA-MB-231
# Test: relative cell viability, compound + RSL3, vs DMSO (fraction of DMSO control); higher = less growth inhibition
# Details: 72 h
# 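Note: breast cancer cell viability read out with the CCK-8 kit after co-treatment of each compound with the ferroptosis inducer RSL3.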
row,Compound,relative cell viability
1,Cc1c(C(=O)NN2CCCCC2)nn(-c2ccc(Cl)cc2Cl)c1-c1ccc(Cl)cc1 [Rimonabant] + COC(=O)c1ccc([C@H]2c3[nH]c4ccccc4c3C[C@H](C(=O)OC)N2C(=O)CCl)cc1 [RSL3],0.216
2,Nc1ccc(O)c(C(=O)O)c1 [Mesalamine] + COC(=O)c1ccc([C@H]2c3[nH]c4ccccc4c3C[C@H](C(=O)OC)N2C(=O)CCl)cc1 [RSL3],0.592
3,CN(C(=O)n1cnc(-c2ccc[n+]([O-])c2)c1)C1CCCCC1 + COC(=O)c1ccc([C@H]2c3[nH]c4ccccc4c3C[C@H](C(=O)OC)N2C(=O)CCl)cc1 [RSL3],0.526
4,CCC(=O)Nc1cccc(Oc2nc(Nc3ccc(N4CCN(C)CC4)cc3OC)ncc2Cl)c1 + COC(=O)c1ccc([C@H]2c3[nH]c4ccccc4c3C[C@H](C(=O)OC)N2C(=O)CCl)cc1 [RSL3],0.3
5,CC(C)[C@H](N=C(NS(=O)(=O)c1ccc(Cl)cc1)N1C[C@H](c2ccccc2)C(c2ccc(Cl)cc2)=N1)C(N)=O + COC(=O)c1ccc([C@H]2c3[nH]c4ccccc4c3C[C@H](C(=O)OC)N2C(=O)CCl)cc1 [RSL3],0.45
6,CC(C)(Oc1ccc(Cl)cc1)C(=O)O [Clofibric acid] + COC(=O)c1ccc([C@H]2c3[nH]c4ccccc4c3C[C@H](C(=O)OC)N2C(=O)CCl)cc1 [RSL3],0.603
7,O=P(O)(O)OC(CO)CO [β-Glycerol phosphate disodium salt pentahydrate] + COC(=O)c1ccc([C@H]2c3[nH]c4ccccc4c3C[C@H](C(=O)OC)N2C(=O)CCl)cc1 [RSL3],0.56
8,O=C1/C(=C/c2cccs2)CC/C1=C\c1cccs1 + COC(=O)c1ccc([C@H]2c3[nH]c4ccccc4c3C[C@H](C(=O)OC)N2C(=O)CCl)cc1 [RSL3],0.49
9,COc1ccc(C(=O)/C=C/c2ccccc2)cc1 [4'-Methoxychalcone] + COC(=O)c1ccc([C@H]2c3[nH]c4ccccc4c3C[C@H](C(=O)OC)N2C(=O)CCl)cc1 [RSL3],0.582
10,Nc1ncnc2c1ncn2C1OC(COP(=O)(O)O)C(O)C1O (stereo not given) [Adenosine 5'-monophosphate monohydrate] + COC(=O)c1ccc([C@H]2c3[nH]c4ccccc4c3C[C@H](C(=O)OC)N2C(=O)CCl)cc1 [RSL3],0.622
11,CN1CC(O)C2=C/C(=N/NC(N)=O)C(=O)C=C21 (stereo not given) [Carbazochrome] + COC(=O)c1ccc([C@H]2c3[nH]c4ccccc4c3C[C@H](C(=O)OC)N2C(=O)CCl)cc1 [RSL3],0.551
12,CCCCCCCCCCOc1ccc(C(=O)Nc2cc(C(=O)NCCCC)ccc2SC)cc1 + COC(=O)c1ccc([C@H]2c3[nH]c4ccccc4c3C[C@H](C(=O)OC)N2C(=O)CCl)cc1 [RSL3],0.421
13,O=C(O)CN(CC(=O)O)c1ccccc1OCCOc1ccccc1N(CC(=O)O)CC(=O)O + COC(=O)c1ccc([C@H]2c3[nH]c4ccccc4c3C[C@H](C(=O)OC)N2C(=O)CCl)cc1 [RSL3],0.581
14,"COc1ccc(-c2coc3cc(OC)ccc3c2=O)cc1 [4',7-Dimethoxyisoflavone] + COC(=O)c1ccc([C@H]2c3[nH]c4ccccc4c3C[C@H](C(=O)OC)N2C(=O)CCl)cc1 [RSL3]",0.36
15,O=C(O)/C=C/c1ccc(O)c(O)c1 [Caffeic Acid] + COC(=O)c1ccc([C@H]2c3[nH]c4ccccc4c3C[C@H](C(=O)OC)N2C(=O)CCl)cc1 [RSL3],0.426
16,C=CCc1ccc(O)c(-c2cc(CC=C)ccc2O)c1 [Magnolol] + COC(=O)c1ccc([C@H]2c3[nH]c4ccccc4c3C[C@H](C(=O)OC)N2C(=O)CCl)cc1 [RSL3],0.668
17,CCC(CC)CC1(C(=O)Nc2ccccc2SC(=O)C(C)C)CCCCC1 [Dalcetrapib] + COC(=O)c1ccc([C@H]2c3[nH]c4ccccc4c3C[C@H](C(=O)OC)N2C(=O)CCl)cc1 [RSL3],0.684
18,O=c1oc2ccccc2cc1O [3-Hydroxycoumarin] + COC(=O)c1ccc([C@H]2c3[nH]c4ccccc4c3C[C@H](C(=O)OC)N2C(=O)CCl)cc1 [RSL3],0.682
19,O=C(O)c1cc2c(Cl)c(N3CCN(S(=O)(=O)c4c(Cl)cccc4Cl)CC3)ccc2o1 [Vonafexor] + COC(=O)c1ccc([C@H]2c3[nH]c4ccccc4c3C[C@H](C(=O)OC)N2C(=O)CCl)cc1 [RSL3],0.745
20,Cc1ccc(CN(CC(O)COc2cccc3[nH]ccc23)C(C)(C)C)cc1 (stereo not given) + COC(=O)c1ccc([C@H]2c3[nH]c4ccccc4c3C[C@H](C(=O)OC)N2C(=O)CCl)cc1 [RSL3],0.804

row,Compound,relative cell viability
1,Cc1cnc(C(=O)NCCc2ccc(S(=O)(=O)NC(=O)NC3CCCCC3)cc2)cn1 [Glipizide] + COC(=O)c1ccc([C@H]2c3[nH]c4ccccc4c3C[C@H](C(=O)OC)N2C(=O)CCl)cc1 [RSL3],0.484
2,COc1ccc2[nH]cc(CCNC(C)=O)c2c1 [Melatonine] + COC(=O)c1ccc([C@H]2c3[nH]c4ccccc4c3C[C@H](C(=O)OC)N2C(=O)CCl)cc1 [RSL3],0.465
3,C[C@]12C=CC(=O)N[C@@H]1CC[C@@H]1[C@@H]2CC[C@]2(C)[C@@H](C(=O)Nc3cc(C(F)(F)F)ccc3C(F)(F)F)CC[C@@H]12 [Dutasteride] + COC(=O)c1ccc([C@H]2c3[nH]c4ccccc4c3C[C@H](C(=O)OC)N2C(=O)CCl)cc1 [RSL3],0.427
4,O=C1C(SCCO)=C(SCCO)C(=O)c2ccccc21 + COC(=O)c1ccc([C@H]2c3[nH]c4ccccc4c3C[C@H](C(=O)OC)N2C(=O)CCl)cc1 [RSL3],0.925
5,CN(CCOc1ccc(CC2SC(=O)NC2=O)cc1)c1ccccn1 (stereo not given) [Rosiglitazone maleate] + COC(=O)c1ccc([C@H]2c3[nH]c4ccccc4c3C[C@H](C(=O)OC)N2C(=O)CCl)cc1 [RSL3],0.516
6,COc1ccc2c(c1)CCC1C2CCC2(C)C(NCCCCCCN3C(=O)C=CC3=O)CCC12 (stereo not given) + COC(=O)c1ccc([C@H]2c3[nH]c4ccccc4c3C[C@H](C(=O)OC)N2C(=O)CCl)cc1 [RSL3],0.36
7,CN1CCN(c2ccc(/C=C(\C#N)c3ccccc3Br)cc2)CC1 [DG172 (dihydrochloride)] + COC(=O)c1ccc([C@H]2c3[nH]c4ccccc4c3C[C@H](C(=O)OC)N2C(=O)CCl)cc1 [RSL3],0.61
8,CS(=O)(=O)c1ccc(-c2nnc(/C=C/c3nnc(-c4ccc(C#N)cc4)o3)n2-c2ccccc2Cl)nc1 + COC(=O)c1ccc([C@H]2c3[nH]c4ccccc4c3C[C@H](C(=O)OC)N2C(=O)CCl)cc1 [RSL3],0.502
9,CC[C@@H]1/C=C(\C)C[C@H](C)C[C@H](OC)[C@H]2O[C@@](O)(C(=O)C(=O)N3CCCC[C@H]3C(=O)O[C@H](/C(C)=C/[C@@H]3CC[C@@H](O)[C@H](OC)C3)[C@H](C)[C@@H](O)CC1=O)[C@H](C)C[C@@H]2OC [Ascomycin] + COC(=O)c1ccc([C@H]2c3[nH]c4ccccc4c3C[C@H](C(=O)OC)N2C(=O)CCl)cc1 [RSL3],0.236
10,COc1ccc(CN2CCC(c3ccc4nc(C(=O)N5CCN(Cc6ccc(C(F)(F)F)cc6)CC5)[nH]c4c3)CC2)cn1 + COC(=O)c1ccc([C@H]2c3[nH]c4ccccc4c3C[C@H](C(=O)OC)N2C(=O)CCl)cc1 [RSL3],0.562
11,Cc1c(C(=O)NN2CCOCC2)nn(-c2ccc(Cl)cc2Cl)c1-c1ccc(I)cc1 + COC(=O)c1ccc([C@H]2c3[nH]c4ccccc4c3C[C@H](C(=O)OC)N2C(=O)CCl)cc1 [RSL3],0.297
12,O=C(O)CC[C@H](O)C(=O)O [L-2-Hydroxyglutaric acid disodium] + COC(=O)c1ccc([C@H]2c3[nH]c4ccccc4c3C[C@H](C(=O)OC)N2C(=O)CCl)cc1 [RSL3],0.76
13,CC1(C)C[C@H]2C3=CC[C@@H]4[C@@]5(C)CC[C@H](O)[C@@](C)(CO)[C@@H]5CC[C@@]4(C)[C@]3(C)C[C@H](O)[C@@]2(CO)[C@@H](O)[C@@H]1O [Gymnemagenin] + COC(=O)c1ccc([C@H]2c3[nH]c4ccccc4c3C[C@H](C(=O)OC)N2C(=O)CCl)cc1 [RSL3],0.657
14,O=C1c2cccc(O)c2C(=O)c2c(O)cccc21 [Antrapurol] + COC(=O)c1ccc([C@H]2c3[nH]c4ccccc4c3C[C@H](C(=O)OC)N2C(=O)CCl)cc1 [RSL3],0.537
15,CN1c2ccccc2C(=O)Nc2cnc(Nc3ccc(N4CCC(O)CC4)cc3)nc21 + COC(=O)c1ccc([C@H]2c3[nH]c4ccccc4c3C[C@H](C(=O)OC)N2C(=O)CCl)cc1 [RSL3],0.375
16,CC(C)CCC[C@@H](C)[C@H]1CC[C@H]2[C@@H]3CCC4=CC(=NO)CC[C@]4(C)[C@H]3CC[C@]12C [Olesoxime] + COC(=O)c1ccc([C@H]2c3[nH]c4ccccc4c3C[C@H](C(=O)OC)N2C(=O)CCl)cc1 [RSL3],0.689
17,CC1(N)CCN(c2cnc(-c3cccc(Cl)c3Cl)c(N)n2)CC1 [SHP099 hydrochloride] + COC(=O)c1ccc([C@H]2c3[nH]c4ccccc4c3C[C@H](C(=O)OC)N2C(=O)CCl)cc1 [RSL3],0.628
18,COc1cccc(CNc2ccc(S(=O)(=O)Nc3nc4ccccc4s3)cc2)c1O + COC(=O)c1ccc([C@H]2c3[nH]c4ccccc4c3C[C@H](C(=O)OC)N2C(=O)CCl)cc1 [RSL3],0.657
19,COc1ccc(-c2cc(=O)c3c(O)c(OC)c(O)cc3o2)cc1OC [Eupatilin] + COC(=O)c1ccc([C@H]2c3[nH]c4ccccc4c3C[C@H](C(=O)OC)N2C(=O)CCl)cc1 [RSL3],0.496
20,O=C(NN1CCCCC1)c1nn(-c2ccc(Cl)cc2Cl)c(-c2ccc(C#Cc3ccc(C(F)(F)F)cc3)s2)c1CNS(=O)(=O)N1CCCC1 + COC(=O)c1ccc([C@H]2c3[nH]c4ccccc4c3C[C@H](C(=O)OC)N2C(=O)CCl)cc1 [RSL3],0.345
